Source: PubChem BioAssay (National Center for Advancing Translational Sciences (NCATS))
Rows were chosen to be rich in hits. Some 6.2% of all compounds tested hit in one or more screens of this group.
VP16 counter = Gal4-VP16 reporter inhibition counter-screen. Drosophila S2 Gal4-VP16 UAS-luciferase, luminescence, 20 h. actives 3.5% (n = 310,000). Potency, µM (top dose mostly 53.6 µM), for the others: at the highest dose activity, negative = inhibition, hits mostly inhibitors;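 also: Gal4-VP16 expression switched on by copper sulfate through the metallothionein promoter; nearly all actives have a fitted effect of over 50% in size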
RORgamma inh = ROR gamma (mouse) transcription inhibition; P51450; Drosophila S2 Gal4-RORgamma UAS-luciferase reporter, 20 h; Potency, µM (titrated, usually from 53.6 µM), for the others: at the highest dose activity change, negative = inhibition, most hits filed as inhibitors; actives 5.4% (n = 310,000); AID 2551; also: nearly all actives have a fitted effect of over 60% in size
Target sequence (P51450 whole entry, looked up, the tested form may be a part): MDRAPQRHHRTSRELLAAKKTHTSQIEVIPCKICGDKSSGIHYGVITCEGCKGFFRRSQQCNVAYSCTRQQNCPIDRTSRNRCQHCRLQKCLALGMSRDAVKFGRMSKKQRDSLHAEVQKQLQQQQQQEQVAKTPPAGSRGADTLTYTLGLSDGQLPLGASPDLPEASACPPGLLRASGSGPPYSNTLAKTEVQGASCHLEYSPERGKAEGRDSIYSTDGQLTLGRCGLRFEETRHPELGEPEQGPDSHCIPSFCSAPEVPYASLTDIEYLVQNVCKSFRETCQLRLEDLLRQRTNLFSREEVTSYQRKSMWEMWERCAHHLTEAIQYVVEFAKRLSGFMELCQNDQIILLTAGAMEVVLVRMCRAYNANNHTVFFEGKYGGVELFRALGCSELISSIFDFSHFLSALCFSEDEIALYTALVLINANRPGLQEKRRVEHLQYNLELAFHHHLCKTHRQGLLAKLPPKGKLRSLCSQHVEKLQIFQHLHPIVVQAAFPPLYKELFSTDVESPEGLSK
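Drosophila Schneider cells stably carrying a metallothionein-driven Gal4 DBD–ROR gamma fusion and a UAS-Photinus luciferase reporter were exposed to compound for 1 hr, then induced with copper sulfate (700 uM final) for 20 hr at ambient temperature before luminescence reading.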
Luc counter = counter-screen: inhibitors of Kinase-Glo firefly luciferase. Potency, µM (series often up to 38.3 µM), without a hit: at the top dose activity change, negative = inhibition, most hits filed as inhibitors. AID 1379. actives 0.28% (n = 200,000). Q27757. Kinase-Glo luciferase, ATP luminescence, 8 min; also: nearly all actives have a fitted effect of over 60% in size
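Light output from Kinase-Glo luciferase with luciferin and 10 uM ATP in 50 mM imidazole pH 7.2, KCl, MgCl2, Tween 20, BSA; compound pin-delivered, 8-min ambient incubation, then luminescence read.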
* hit, by the source's call; ? = inconclusive; · = no result given; [ ] = dose if it differs, or a comment. Calls follow the shape of the dose curve; as a rule, active = well fitted curve in the direction sought with a large enough effect; inconclusive = small, poorly fitted or top-dose-only effect, or another doubt; inactive = no such curve, though single readings can be large; an effect the other way counts as inactive or inconclusive. % is scaled to controls: 0 for no effect and ±100 for the full control effect; potency is read from the fitted curve at half-maximal effect.

SMILES	VP16 counter	RORgamma inh	Luc counter
Cc1ccc(S(=O)(=O)Nc2cccc3c2CCCC3)cc1	-13%	4%	1%
COc1ccc(-c2[nH]ncc2CN(C)CC2CCCCO2)cc1F (configuration not stated)	5%	-13%	-1%
CCOc1ccccc1NC(=S)N1CCN(c2nc(-c3ccc(F)cc3)cs2)CC1	?	11µM*	-2%
CCOc1ccc(/C=N/n2cc(-c3ccccc3)[nH]c2=S)cc1	?	1.3µM*	2%
Cc1ccc(-c2csc3nnc(SCC(=O)N4CCN(Cc5ccccc5)CC4)n23)cc1	-8%	-43%	-3%
Cn1c(/C(C#N)=C(\O)CN2CCN(Cc3ccccc3)CC2)nc2ccccc21	22µM*	5.6µM*	11%
Cc1cccc(-n2cc[nH]c2=S)c1	?	7.9µM*	3%
COc1ccc(OC)c(C2C=C(C34CC5CC(CC(C5)C3)C4)NC(=S)N2)c1 (configuration not stated)	3.2µM*	3.2µM*	-5%
CCOC(=O)[C@@H]1[C@H]2COc3ccccc3[C@@H]2N2C(=O)N(c3ccccc3)C(=O)[C@]12C	-6%	-13%	·
Cc1cccc(NC(=O)Nc2ccc3c(c2)CCC3)c1	-15%	2%	·
COc1ccc2oc(C(=O)NCc3cc(OC)c(OC)cc3OC)c(C)c2c1	-4%	35%	·
Cc1ccc(C(=O)NC(=S)Nc2ccc3[nH]c(=O)[nH]c3c2)cc1	-7%	4%	1%
Cc1ccc(C(=O)c2nccn2C)cc1C	5%	-3%	·
Cc1ccc(CNC(=S)Nc2ccc(OC(F)F)cc2C)cc1	4.5µM*	5.6µM*	·
O=C(CCc1ccccc1)NNC(=O)c1cccc(F)c1	-12%	-5%	4%
Cc1ccc(S(=O)(=O)N2CCCCC2)c(C)c1NS(C)(=O)=O	-4%	8%	0%
Cc1ccc(C(=O)Nc2cnc3ccccc3c2)cc1	2.8µM*	3.2µM*	?
Cc1cc(N/N=C/c2ccc(O)cc2O)nc(-c2ccccc2O)n1	-2%	-1%[10 µM]	-2%
CC1CCCCC1NC(=O)CCCCCn1c(=S)[nH]c2ccsc2c1=O (configuration not stated)	?	11µM*	·
COc1ccc(NC(=O)c2cccc(-c3ccc(O)cc3)c2)cn1	-6%	-1%	·
CC(C)(C)c1cccc(/C=N/O)c1O	?	?	1%
O=C(O)CCC1CCCC1	-8%	-13%	·
COc1cc2ccccc2c2c1CCCC2=O	-4%	4%	1%
O=C(NC1CCS(=O)(=O)C1)/C(=C\c1ccc(F)cc1)NC(=O)c1ccccc1 (configuration not stated)	15%	21%	0%
CC(C)c1ccc(C(=O)NNC(=O)C2CC=CCC2C(=O)O)cc1 (configuration not stated)	-1%	-8%	-5%
SMILES	VP16 counter	RORgamma inh	Luc counter
Cc1ccc(N=Cc2c(O)n(-c3cc(Cl)ccc3N3CCOCC3)c(=O)c3ccccc23)cc1C	2%	9%	-1%
S=c1[nH]nc(-c2ccc(Cl)cc2Cl)n1-c1ccc2c(c1)OCCO2	-10%	3.5µM*	·
COC(=O)CN1CCC(=O)c2ccccc2S1(=O)=O	-4%	-4%	·
CCC(=O)NC(=S)Nc1ccc(OC)cc1OC	?	11µM*	3%
c1ccc2[nH]c3cc4ncnc4cc3nc2c1	-15%	?	-9%
Cc1ccc(N2C(=O)c3ccc(C(=O)O)cc3C2=O)c(C)c1	-7%	?	1%
Cc1nnc(NC(=O)CSc2nnc(CC(=O)Nc3ccccc3F)n2C)s1	-9%	-1%	·
O=C(NC(=S)Nc1cccc2ncccc12)c1ccccc1	?	7.9µM*	3%
CCNC(=S)N/N=C1\CCCCc2ccccc21	4µM*	1.1µM*	4%
Cn1c(=S)n(/N=C/c2ccc3c(c2)OCO3)c2ccccc21	21%	11µM*	0%
CCCCc1nc2c(c3c1C[C@H](C)OC3)CN(C(=O)Nc1cccc(C#N)c1)CC2	·	·	0%[7.66 µM]
COc1cccc(OC)c1C1=Nn2c(nnc2-c2ccccc2C)SC1	-12%	-12%	·
COc1ccc(OCC(=O)Nn2c(-c3ccc(OC)cc3)nc3ccccc3c2=O)cc1	10µM*	?	3%
COc1ccc(-c2nc(CSCC(=O)NCc3ccc4c(c3)OCO4)c(C)o2)cc1	13µM*	13µM*	17%
Clc1ccc(C2=CSC3=NCCN23)cc1Cl	-5%	?	2%
Cc1cccc(C)c1NC(=O)CC12CCCN1CCC2	-2%	3%	·
O=c1c2c3c(sc2n2cnnc2n1-c1ccccc1)N(Cc1ccccc1)CCC3	0%	10%	-3%
O=C(CCc1ccccc1)N=C1SC2CS(=O)(=O)CC2N1c1ccccc1F (configuration not stated)	-1%	-1%	·
